Screening data: PubChem, several laboratories
Shown are actives, neighbours in structure and some others; about 5.9% of the full set was active somewhere.
NR0B1 inh: inhibitors of human orphan nuclear receptor DAX1 (NR0B1); HEK293 Gal4-DAX1 luciferase reporter, luminescence; inhibition, % at 6.75 µM; 340,000 compounds, 0.99% hits;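 active = inhibition above the mean over all tested compounds plus 3 SD, cut at about 4.2% in these data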;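 note: 0% = DAX1-transfected cells with DMSO and 100% = empty-vector control cells with DMSO; inhibition shows as a rise in luminescence from relieved DAX1 repression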
Target sequence (P51843 207-470 limits assumed): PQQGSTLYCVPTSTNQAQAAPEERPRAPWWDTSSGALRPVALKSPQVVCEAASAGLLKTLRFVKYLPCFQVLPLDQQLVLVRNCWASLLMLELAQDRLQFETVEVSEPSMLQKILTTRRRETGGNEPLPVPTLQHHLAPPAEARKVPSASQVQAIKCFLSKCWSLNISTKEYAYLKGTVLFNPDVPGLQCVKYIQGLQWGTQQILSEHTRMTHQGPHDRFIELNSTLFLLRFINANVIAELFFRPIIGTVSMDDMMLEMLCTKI
HSF-1 act: increases HSF-1 driven luciferase reporter signal. activation, % at 9 µM. 300,000 compounds, 1.7% hits. NIH3T3-HGL HSF-1 luciferase reporter, MG132, 8 h; 100% = twice DMSO control signal. AID 504408;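 active = mean replicate activation of at least 50% with a set share of replicates each reaching 50%; inconclusive = only one of those two conditions met; inactive = mean below 50% and too few replicates reaching it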;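 note: 0% = median of the neutral control wells and 100% = twice that signal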
HSP90 inh: blocks HSP90-mediated luciferase refolding in reticulocyte lysate; Rabbit reticulocyte lysate, luciferase refolding luminescence, 3 h; inhibition, % at 5.6 µM; 290,000 compounds, 0.91% hits;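 active = inhibition above the screen-wide mean plus 3 SD, computed separately per campaign, cut at about 16% in these data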;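 note: 0% = DMSO wells and 100% = 60 µM geldanamycin wells; inhibitors lower the luminescence because luciferase stays unfolded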
HSF1 inhib: HSF1 inhibition; NIH3T3-HGL HSE-luciferase, MG132-induced, luminescence 8 h; active compounds read low; AID 2098; 300,000 compounds, 0.77% hits; activity change, negative = inhibition, % at 7.5 µM (by protocol);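 active = more than half of replicate wells show activity change below -50%, luminescence cut by over half; inconclusive = some wells, but at most half, below -50%; inactive = no replicate well below -50%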;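 note: luciferase reports HSF-1 transcriptional activity via heat shock element; 0% = median of DMSO wells and -100% = zero luminescence signal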
AHR activator: activates the human aryl hydrocarbon receptor; P35869; AHR-responsive luciferase reporter cells, luminescence; activation, % at 5 µM; 320,000 compounds, 2.5% hits; in the data active = activation above about 47%;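 note: 0% = vehicle wells and 100% = reference agonist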
GAA850 FXN act: frataxin GAA850 promoter activation; HEK293 lucGAA850 FXN promoter luciferase reporter, 24 h; percent of 10 µM SAHA response; activation, % at 6 µM; 360,000 compounds, 0.56% hits;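 active = activation above the average of all compounds screened plus 3 SD, cutoff fixed separately per campaign, cut at about 7.5% in these data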;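 note: 0% = DMSO wells and 100% = 10 µM SAHA wells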
GAA30 counter: GAA30 FXN promoter activation counter-screen; shares compounds with GAA850 FXN act; HEK293 lucGAA30 FXN promoter luciferase, 24 h; DMSO = 0%, 5 µM ipriflavone = 100%; activation, % at 6 µM; 1,900 compounds, 66% hits; AID 588350;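 active = mean activation above the mean of solvent-only control wells plus 3 SD, cut at about 22% in these data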;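 note: counterscreen of GAA850 promoter hits where activity marks nonselective or luminescence artifacts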
FXN GAA850 conf: confirmation of GAA850 frataxin (FXN) promoter activators. shares compounds with GAA850 FXN act. HEK293 lucGAA850 FXN promoter luciferase reporter, 24 h; 100% = activation by SAHA. activation, % at 6 µM. 1,900 compounds, 86% hits;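 active = mean activation above a set limit taken from the primary screen, cut at about 8% in these data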;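 note: 0% = DMSO wells and 100% = 10 µM SAHA wells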
* hit, by the source's call.

O=C(N/N=C/c1ccccn1)c1cc(-c2ccccc2)nc2ccccc12 was read as HSF-1 act -4, HSP90 inh 5, HSF1 inhib 2, AHR activator 30, GAA850 FXN act 7.7*, GAA30 counter -118 and FXN GAA850 conf -37.
`Cc1nc(-c2nc(-c3c(C(=O)NN)noc3C)cs2)cs1` gave NR0B1 inh 0, HSF-1 act 20, HSP90 inh 2, HSF1 inhib 16, AHR activator 14, GAA850 FXN act 8.3*, GAA30 counter 88* and FXN GAA850 conf 27*.
Cn1c(=O)c(/C=C/c2ccccc2)nc2ccccc21 was read as NR0B1 inh 3, HSF-1 act 45, HSP90 inh 1, HSF1 inhib 17, AHR activator 53*, GAA850 FXN act 8.1*, GAA30 counter 127* and FXN GAA850 conf 50*.
Screening Cc1cccc(Nc2nc(-c3sc(C)nc3C)cs2)c1 returned NR0B1 inh 1, HSF-1 act 1, HSP90 inh 2, HSF1 inhib 2, AHR activator 70*, GAA850 FXN act 8.5*, GAA30 counter 97* and FXN GAA850 conf 32*.
For O=C(c1ccc(N2CCN(C(=O)c3ccc(F)cc3F)CC2)cc1)c1cccc(F)c1 the results were NR0B1 inh -1, HSF-1 act 28, HSP90 inh 1, HSF1 inhib 5, AHR activator 7 and GAA850 FXN act -3.
For CCN(C[C@H]1N[C@@](C)(C(=O)OC)[C@H]2C(=O)N(Cc3ccccc3)C(=O)[C@@H]12)C(=O)Nc1ccc(OC)cc1 the results were NR0B1 inh 0, AHR activator -2, GAA850 FXN act 9.4*, GAA30 counter 27* and FXN GAA850 conf 9.3*.
Screening COC(=O)c1ccccc1NC(=O)CCCN1C(=O)C(c2ccccc2)Oc2cccnc21 (stereo not given) returned NR0B1 inh 1, HSF-1 act -6, HSP90 inh 2, HSF1 inhib -4, AHR activator 0 and GAA850 FXN act 2.
Cc1ccc(C)c(-c2ccc(=O)n(Cc3cccc(Br)c3)n2)c1 was read as NR0B1 inh -1, HSF-1 act 41, HSP90 inh 3, HSF1 inhib 13, AHR activator 11, GAA850 FXN act 8.3*, GAA30 counter 11 and FXN GAA850 conf 6.
Oc1ccc(/C=N/N=C/c2ccc(O)c(O)c2)cc1O was read as NR0B1 inh -1, HSF-1 act -7, HSP90 inh 0, HSF1 inhib -5, AHR activator 0, GAA850 FXN act 8.2*, GAA30 counter 33* and FXN GAA850 conf 16*.
COc1ccc(NC(=O)C[C@@H]2C(=O)N(c3ccc(OC)cc3)CC2(C)C)cc1 was read as NR0B1 inh 0 and GAA850 FXN act 1.
For CCN1C(=O)[C@H]2[C@@H](c3ccc(-c4cccc(Cl)c4)cc3)N[C@@](Cc3ccccc3)(C(=O)OC)[C@H]2C1=O the results were NR0B1 inh 0, HSF-1 act -7, HSF1 inhib 3, AHR activator 3 and GAA850 FXN act -2.
`O=C(O)c1ccc(N/N=C/c2ccnc3ccccc23)cc1` gave NR0B1 inh 3, HSF-1 act -11, HSP90 inh 2, HSF1 inhib 1, AHR activator 23, GAA850 FXN act 9.3*, GAA30 counter 93* and FXN GAA850 conf 32*.
Screening O=C(Cn1c(=O)oc2cc(S(=O)(=O)N3CCCCCC3)ccc21)NC1CCCCCCC1 returned NR0B1 inh 0, HSF-1 act 9, HSP90 inh -3, HSF1 inhib 2, AHR activator -2, GAA850 FXN act 16*, GAA30 counter 19 and FXN GAA850 conf 16*.
For N#CCCN(Cc1cccnc1)C(=S)NC(=O)c1ccco1 the results were NR0B1 inh 4, HSP90 inh -3, AHR activator -2 and GAA850 FXN act 0.
Screening Cc1cc(O)c(-c2cc(O)c(C)cc2O)cc1O returned NR0B1 inh 0, HSF-1 act 0, HSP90 inh 2, HSF1 inhib 9, AHR activator 52*, GAA850 FXN act 11*, GAA30 counter 18 and FXN GAA850 conf 29*.
`CCC(=O)N(C)CCc1cc2c(c(OC)c1/C=N/NS(=O)(=O)c1ccc(C)cc1)OCO2` gave NR0B1 inh 1, HSF-1 act 9, HSP90 inh -3, HSF1 inhib 0, AHR activator 16 and GAA850 FXN act 1.
COc1cccc(C2/C(=C(/O)c3ccc4c(c3)CC(C)O4)C(=O)C(=O)N2c2nnc(C)s2)c1 (stereo not given) was read as NR0B1 inh 0, HSF-1 act 15, HSP90 inh -4, HSF1 inhib 1, AHR activator 2 and GAA850 FXN act 1.
CC1CCc2c(sc(NC(=O)c3noc4c3CCCC4)c2C(N)=O)C1 (stereo not given) was read as NR0B1 inh 2, GAA850 FXN act 7.8*, GAA30 counter 102* and FXN GAA850 conf 29*.
For CCOC(=O)c1sc(NC(=O)Nc2ccccc2Cl)cc1C the results were NR0B1 inh 0, HSF-1 act -7, HSP90 inh -1, HSF1 inhib 2, AHR activator -12 and GAA850 FXN act 6.
O=C(NCc1n[nH]c(=S)n1-c1ccccc1Cl)c1ccc(S(=O)(=O)N2CCCCC2)cc1 was read as NR0B1 inh 1, HSF-1 act 1, HSP90 inh 9, HSF1 inhib 2, AHR activator -2 and GAA850 FXN act -1.
For Cc1c(C(=O)NCC2CCCO2)sc2nc(-c3ccc(F)cc3)cn12 (stereo not given) the results were NR0B1 inh -1, HSF-1 act 10, HSP90 inh -3, HSF1 inhib 8, AHR activator 4, GAA850 FXN act 17*, GAA30 counter 61* and FXN GAA850 conf 21*.
For O=C(Nc1cccc2ccccc12)c1cccc([N+](=O)[O-])c1 the results were NR0B1 inh 0, HSF-1 act 21, HSP90 inh 1, HSF1 inhib -5, AHR activator 34 and GAA850 FXN act 0.
For COc1cccc(Nc2nc(C(N)CCc3ccccc3)cs2)n1 (stereo not given) the results were GAA850 FXN act 8.3*, GAA30 counter -4 and FXN GAA850 conf 7.7*.
`COc1cccc(C(=O)Nc2cc3c(cc2Cl)OCCCO3)c1` gave NR0B1 inh 2, HSF-1 act 54*, HSP90 inh 1, HSF1 inhib 18, AHR activator 1, GAA850 FXN act 7.9*, GAA30 counter 101* and FXN GAA850 conf 32*.
